# High-throughput results deposited in PubChem by University of Kansas High Throughput Screening Laboratory.
# An excerpt weighted towards active compounds, which were near 3.6% of everything screened.
# mHTT-CaM PPI inh = disrupts binding of mutant huntingtin to calmodulin; AlphaScreen His-mHTT/GST-CaM binding, luminescence; inhibition, % at 15 µM; 190,000 compounds, 3.6% hits; AID 1671202;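 also: 0% = both proteins with DMSO and 100% = one protein alone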
# Pf apPOL inh = Pf-apPOL DNA polymerase inhibition | 210,000 compounds, 0.25% hits | Recombinant Pf-apPOL, molecular beacon fluorescence, 1.5 h | inhibition, % at 10 µM | AID 1794808
# Starred values were filed as active, the others as inactive; . = no result shown; + = active, no number. Rule as the data show it: active = inhibition above about 50%; inactive = the rest.
SMILES,mHTT-CaM PPI inh,Pf apPOL inh
COc1ccccc1-n1cnc2cc(NCc3ccc(Cl)cc3)ccc21,80*,0
CCCN1C(=O)c2ccc(C(=O)O)cc2C1=O,4,-2
CCOc1ccc(N2COc3ccc(Br)cc3C2)cc1,84*,-1
COc1cccc2c1OC1(CCCCC1)N1N=C(c3cccs3)CC21 (configuration not stated),43,-24
O=CNC(c1ccccc1)c1cccc([N+](=O)[O-])c1 (configuration not stated),0,0
Cc1onc(-c2c(Cl)cccc2Cl)c1COC(=O)c1ccc([N+](=O)[O-])cc1,.,-1
Cc1cc(/C=N/NC(N)=S)c(C)n1-c1sc2c(c1C#N)CCCC2,+,.
O=C1Cc2cc(NC(=O)Nc3ccccc3C(F)(F)F)ccc2N1,20,0
CCOc1cc(-c2cccs2)cc(=O)c2c(C)oc(C)c12,55*,-5
O=C(c1ccc(F)cc1)N1CCCC2(CC(c3ccc(Cl)cc3)=CO2)C1 (configuration not stated),-5,-4
COc1ccc(-c2[nH]n(-c3nc4ccccc4s3)c(=O)c2C=NCC2CCCO2)cc1 (configuration not stated),45,-2
Cc1ccc(Cl)cc1NC(=O)C12CCC(C)(C(=O)C1=O)C2(C)C (configuration not stated),-2,-4
CCCNc1cc(N2CCC(CCC(=O)Nc3cc(C)ccc3OC)CC2)ncn1,59*,-6
CCC(=O)N1CCc2cc(Br)cc(S(=O)(=O)CCC(=O)Nc3ccccn3)c21,3,0
CN1C(=O)c2ccccc2C(C(=O)Nc2ccc(F)cc2Cl)C1c1ccc(F)cc1 (configuration not stated),-2,-6
O=C(CCN1CCN(C2c3ccccc3-c3ccccc32)CC1)Nc1cccc(C(F)(F)F)c1,69*,0
CS(=O)(=O)N1CCN(c2ccc([N+](=O)[O-])c(NCCOc3ccc(Cl)cc3)c2)CC1,15,-11
Cc1ccc(/C=C/NC(=O)c2ccco2)cc1C,77*,-4
CCC(C)NC(=O)c1ccc(CS(=O)(=O)Cc2ccccc2Cl)o1 (configuration not stated),-5,-7
Cc1oc(C2CCN(C(=O)c3cc4ccccc4[nH]3)CC2)nc1C(=O)N(C)C,17,-3
O=C(c1ccco1)N(CCCn1ccnc1)c1nc2c(Cl)cccc2s1,32,0
Cc1cc(C(=O)NCCC2=CCCCC2)ccc1[N+](=O)[O-],-5,-1
COc1ccccc1CCC(=O)N1CCCC(c2nncn2C)C1 (configuration not stated),-4,-4
CC(=O)Nc1cccnc1-c1ccc(C(=O)Nc2ccc(C(C)C)cc2)cc1,24,1
Cc1ccc(N2CCCS2(=O)=O)cc1NC(=O)Nc1ccc(Cl)c(Cl)c1,-3,-7
SMILES,mHTT-CaM PPI inh,Pf apPOL inh
COc1cc(/C=C/C(=O)c2ccco2)cc(OC)c1OC,-3,1
CCc1ccc(NC(=O)N2CCC(n3c(-c4ccco4)nc4cccnc43)C2)cc1 (configuration not stated),51*,0
COc1ccccc1NC(=O)c1cncc(-c2ccc(C)cc2)c1,1,-1
CSc1nnc2c(n1)OC(c1ccc(Cl)cc1)N(C(C)=O)c1ccccc1-2 (configuration not stated),54*,7
N#CC(N)=C(C#N)N=Cc1ccc(Cl)cc1,.,-2
COc1ccc(NC(=O)COc2ccc([N+](=O)[O-])cc2)c(OC)c1,-2,-8
COc1cc(C2N(c3ccc(Cl)cc3)C(=O)C3CCCN32)cc(OC)c1OC (configuration not stated),40,-6
COc1ccc(S(=O)(=O)Nc2ccccc2NS(=O)(=O)c2ccc(OC)cc2)cc1,6,3
O=C1CN(C(=O)C2CC2)C(c2ccccc2)c2cc(Br)ccc2N1 (configuration not stated),10,-4
CCCCc1ccc(C(=O)Nc2ccccc2O)cc1,-12,-4
Cc1ccc(NC(=O)CCCn2nc(C)c([N+](=O)[O-])c2C)cc1C,2,-12
O=C(c1ccnc(N2CCCCC2)n1)N1CCN(c2cccc(Cl)c2)CC1,56*,3
COc1cccc(C=NCCN2CCOCC2)c1O,8,6
CC12CC(NC(=O)N1c1ccccc1Cl)c1cc([N+](=O)[O-])ccc1O2 (configuration not stated),2,-4
COc1ccc(NC(=O)C[C@H]2C(=O)N(Cc3cccnc3)C[C@@H]2Cc2ccccc2)cc1,18,-5
CCC(C)NC(=O)c1cnn2c(C)c(Cc3ccc(Cl)cc3)c(C)nc12 (configuration not stated),26,5
CCN(C)c1nc(-c2cccc(F)c2F)c2c(N)n(-c3cccc(F)c3)nc2n1,35,-2
CCN1C(=O)/C(=C\c2nc3ccccc3c(=O)n2CC)c2ccccc21,100*,-8
COc1cc(/C=C2/NC(=O)N(Cc3ccc(Br)cc3)C2=O)cc(OC)c1O,55*,-5
COc1ccc(O)c(C(=O)CC(=O)c2ccccc2)c1,50*,2
Cc1ccc(C)c(S(=O)(=O)N=C2C=C(Nc3ccccc3)C(=O)c3ccccc32)c1,89*,-3
Cc1ccc(C)c(NS(=O)(=O)c2cc(Cl)ccc2Cl)c1,-21,1
Cc1ccc(NC2=CC(=NS(=O)(=O)c3ccc(F)cc3)c3ccccc3C2=O)cc1,88*,-4
COc1ccc(-c2nc3cccnc3n2C2CCN(C(=O)NCc3cccc(F)c3)C2)cc1 (configuration not stated),41,-7
O=[N+]([O-])c1cccc(C=Nc2ccc(O)c(-c3nc4ccccc4[nH]3)c2)c1O,68*,0
SMILES,mHTT-CaM PPI inh,Pf apPOL inh
Cc1[nH]n2c(=O)cc(Cc3ccccc3)nc2c1-c1ccc(Cl)cc1,62*,-3
COc1ccc(-c2csc(N)n2)cc1OC,18,-2
CCN(CC)c1ccc(Nc2nc(-c3c(C)nc4sccn34)cs2)cc1,93*,0
CCCc1cc(NCCOC)n2c(nc3ccccc32)c1C#N,8,0
O=C(Nc1nc2c(s1)CN(S(=O)(=O)C=Cc1ccccc1)CC2)c1cnccn1,71*,24
CC(CC(=O)N1CCN(Cc2ccc3c(c2)OCO3)CC1)c1ccccc1 (configuration not stated),-4,2
O=C(CSc1cn(Cc2ccc(F)cc2)c2ccccc12)N1CCCCCC1,70*,-8
COc1cccc(C=C2Oc3c(ccc4c3CN(Cc3ccccn3)CO4)C2=O)c1OC,100*,-92
O=C(Cc1csc(NC(=O)c2cnccn2)n1)NCCOc1ccc(F)cc1,-2,-4
O=C(Nc1nnc(SCc2cn3ccccc3n2)s1)c1cc(-c2ccco2)on1,-6,12
O=C(c1ccc2c(c1)C1C=CCC1C(c1ccc([N+](=O)[O-])cc1)N2)N1CCCCCC1 (configuration not stated),96*,-2
